Results published in PubChem BioAssay (NCI).
The panel holds about 83,000 compounds, 20% with a hit somewhere; the sample as a whole holds those more often.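 In brief: 96-well plates, 48 h treatment, single concentration, percent growth endpoint.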 Calls of active or inactive are those of the source. Rule for the calls: active = growth percent below 10; inactive = the rest.

Legend:
Experiment in all cases: NCI-60 one-dose screen, 48 h (100 = growth as untreated, 0 = no growth, -100 = all killed)
Conditions in all cases: 10 µM unless noted
[1] = test system: MOLT-4 leukemia
[2] = test system: SR leukemia
[3] = test system: RPMI-8226 leukemia
[4] = test system: OVCAR-8 ovarian
[5] = test system: OVCAR-5 ovarian
[6] = test system: SK-OV-3 ovarian
[7] = test system: IGROV1 ovarian
[8] = test system: OVCAR-3 ovarian
[9] = test system: HS 578T breast
[10] = test system: OVCAR-4 ovarian

Measured: growth

ClCCN(CCCl)c1ccc(-n2cnc3c(Cl)ncnc32)cc1
active: [1] 7.06% | [2] -29.2% | [7] -84.5% | [8] -35.4%
inactive: [3] 59.6% | [4] 35.1% | [5] 117% | [6] 90.5% | [9] 49.5%

Cc1ccc(C(=O)NCCCOc2ccc(N)cc2Cl)cc1S(=O)(=O)F
inactive: [1] 79.7% | [2] 87.9% | [3] 85.6% | [4] 101% | [5] 102% | [6] 82.1% | [7] 95.5% | [8] 98.8% | [9] 98%

COC(=O)[C@@H](C)C[C@H](Cc1ccc(F)cc1)NC(=O)c1csc([C@@H](C[C@H](C(C)C)N(C)C(=O)[C@@H](NC(=O)[C@H]2CCCCN2C)C2CC2)OC(C)=O)n1
inactive: [1] 17.8% | [2] 17.5% | [3] 20.4% | [4] 22.4% | [5] 49.8% | [6] 29.1% | [7] 30.7% | [9] 41.1%
active: [8] -25%

Cn1cc(-c2csc(-c3cn(CCCCN4CCCCC4)c4ccccc34)n2)c2cccnc21
inactive: [5] 96.8% | [6] 87.6% | [7] 70.6% | [9] 61%
active: [1] -55% | [2] -49.5% | [3] -31.1% | [4] -58.8% | [8] -75.2%

COC(=O)C12CC(NC(=O)c3csc([C@@H](C[C@H](C(C)C)N(C)C(=O)[C@@H](NC(=O)[C@H]4CCCCN4C)C4CC4)OC(C)=O)n3)(C1)C2
active: [6] 3% | [8] -25.2%
inactive: [1] 15.9% | [2] 17.5% | [3] 22.9% | [4] 19.3% | [5] 35.7% | [7] 29.5% | [9] 33.1%

CN(C)C1C(=O)C(C(N)=O)=C(O)C2(O)C(=O)C3=C(O)c4c(O)cccc4C(C)(O)C3CC12.[Cl][Sb]([Cl])[Cl] (stereo unspecified)
inactive: [1] 36.9% | [2] 19.2% | [3] 15.4% | [4] 21.3% | [5] 143% | [6] 76.9% | [7] 45.1% | [8] 38% | [9] 31.7%

CNC(=O)Oc1cccc(C(F)(F)F)c1
inactive: [1] 97.1% | [2] 111% | [3] 87.4% | [4] 87.6% | [5] 114% | [6] 108% | [7] 120% | [8] 125% | [9] 121%

CN(CCCCN(C)CCOS(C)(=O)=O)CCOS(C)(=O)=O
inactive: [1] 28% | [2] 12.1% | [3] 90.8% | [4] 72.6% | [5] 97.6% | [6] 86.7% | [7] 65.8% | [8] 103% | [9] 95.3%

O=C([O][Hg][CH2]C1COCC([CH2][Hg][O]C(=O)c2ccccc2)O1)c1ccccc1 (stereo unspecified)
inactive: [2] 46.8% | [3] 71.8% | [4] 94% | [5] 134% | [10] 90.1% | [6] 118% | [9] 89.1%
active: [1] -2.46% | [8] -94%

CN1CCC(c2c[nH]c3ccccc23)C1 (stereo unspecified)
inactive: [1] 105% | [2] 96.6% | [3] 79.7% | [4] 96.4% | [5] 77% | [10] 107% | [6] 99.4% | [8] 103% | [9] 113%

C1CCC([PH+](C2CCCCC2)C2CCCCC2[PH+](C2CCCCC2)C2CCCCC2)CC1.O=C(C1[CH-]CCCC1)C1CCCC[N-]1.[Au] (stereo unspecified)
active: [1] -5.55% | [2] -1.52% | [3] -10.6% | [4] 3.3% | [5] -64.5% | [6] -52.2% | [7] -33.5% | [8] -77.7%

COc1cc2c(cc1OCCCCn1c(-c3cccs3)nc3ccccc31)N=C[C@@H]1CCCN1C2=O
active: [3] -46.8% | [4] -0.203% | [5] 0.96% | [10] -21.3% | [8] -10.9% | [9] -5.13%
inactive: [1] 20.8% | [2] 32% | [6] 24.9%

CC(=O)Nc1ccc(NC(=O)c2ccc([As](O)O)cc2)cc1
inactive: [1] 108% | [2] 73.8% | [3] 34.5% | [4] 102% | [5] 140% | [10] 103% | [8] 114% | [9] 117%

CO[C@H](C(=O)O)[C@@H]1Cc2cc3cc(OC4CC(OC5CC(O)C(O)C(C)O5)C(O)C(C)O4)c(C)c(O)c3c(O)c2C(=O)[C@H]1OC1CC(OC2CC(OC3CC(C)(O)C(O)C(C)O3)C(O)C(C)O2)C(O)C(C)O1 (stereo partly specified)
inactive: [2] 10.4% | [4] 13.5% | [5] 17.6% | [6] 23.7% | [7] 35.4% | [8] 10%
active: [1] 1.78% | [3] 6.67% | [9] -1.09%

CC1=C(CCCOC(=O)[C@H](N)CC(C)C)C2=C(C)C3(CC3)[C@@](C)(O)C(=O)C2=C1
inactive: [1] 80% | [2] 95.1% | [3] 90% | [5] 22.8% | [9] 79%
active: [4] 3.99% | [6] -18.1% | [7] 2.81% | [8] -14%

CC[C@H](C)[C@H](NC(=O)NC(C)(C)C)C(=O)N(C)[C@H](C[C@@H](OC(C)=O)c1nc(C(=O)N[C@@H](Cc2ccccc2)C[C@H](C)C(=O)OC)cs1)C(C)C
inactive: [1] 17.4% | [2] 10.6% | [4] 18% | [5] 34.8% | [6] 14.9% | [7] 24.5%
active: [3] -3.75% | [8] -16.8% | [9] 3.72%

COc1cc2c(cc1OCc1ccccc1)C(CC(C)C)=[N+](C)CC2
inactive: [1] 91.8% | [2] 89.9% | [3] 56.4% | [4] 73.5% | [5] 93% | [10] 71.5% | [6] 93.1% | [8] 65.7% | [9] 83.1%

N/C(=N/N=C/c1ccncc1)N[N+](=O)[O-]
inactive: [1] 84.2% | [2] 90.9% | [3] 106% | [4] 103% | [5] 94.2% | [6] 111% | [7] 108% | [8] 113% | [9] 106%

C=C(C)[C@@]12OC3(/C=C/C=C/CCCCC)O[C@@H]1[C@@H]1[C@@H]4O[C@]4(CO)[C@@H](O)[C@]4(O)C(=O)C(C)=C[C@H]4[C@@]1(O3)[C@H](C)[C@H]2OC(=O)c1ccccc1
inactive: [1] 31.2% | [2] 67.2% | [3] 66.4% | [4] 82.6% | [5] 107% | [6] 102% | [7] 52.3% | [8] 61.6%
active: [9] 4%

C1CCC([PH+](C2CCCCC2)C2CCCCC2[PH+](C2CCCCC2)C2CCCCC2)CC1.[Au].[CH-]1CCCCC1CC1CCCC[N-]1 (stereo unspecified)
active: [1] 0.501% | [2] 1.21% | [3] -8.82% | [4] 5.9% | [5] -37.2% | [6] -70.5% | [7] -29.4% | [8] -86.5%

COC(=O)[C@H](Cc1ccccc1)NC(=O)c1csc([C@@H](C[C@H](C(C)C)N(C)C(=O)[C@@H](NC(=O)[C@H]2CCCCN2C)C2CC2)OC(C)=O)n1
active: [2] 6.23% | [6] 4.51% | [8] -21.4% | [9] 6.85%
inactive: [1] 10.1% | [3] 10.3% | [4] 17% | [5] 32.3% | [7] 29.1%
